Among the data in PubChem BioAssay (NCI) are growth values, retold here.

This is part of a sample that, as a whole, favours compounds with a hit. Of some 83,000 tested, about 20% had one in any assay.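 A percent growth of 40 corresponds to 60% growth inhibition; 0 means no net growth; -100 means all cells died. Active threshold: below 10.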 Values without a mark were called inactive. Calls of active or inactive are those of the source.

Test systems include SK-MEL-2 melanoma; EKVX NSCLC; SN12C renal; UO-31 renal; TK-10 renal; ACHN renal; CAKI-1 renal; A498 renal; CCRF-CEM leukemia; MOLT-4 leukemia; SR leukemia; RPMI-8226 leukemia; OVCAR-8 ovarian; OVCAR-5 ovarian; OVCAR-4 ovarian; SK-OV-3 ovarian; IGROV1 ovarian; OVCAR-3 ovarian; HS 578T breast; NCI/ADR-RES ovarian.
Test in all cases: NCI-60 one-dose screen, 48 h (100 = growth as untreated, 0 = no growth, -100 = all killed)
What all share (settings): 10 µM unless noted

Turning to `O=C1C(=O)N(Cc2ccc(-c3ccccc3)cc2)c2ccc(OC(F)(F)F)cc21`, the growth with SK-MEL-2 melanoma is 69.7%; in the assay on EKVX NSCLC, 94.3%; with SN12C renal, 21.2%; in the assay with UO-31 renal, 45.5%; in the assay on TK-10 renal, 63.9%; in the assay on ACHN renal, 41.7%. Besides, the growth in the assay with CAKI-1 renal was 31.7%; in the assay on A498 renal, 84.8%; with CCRF-CEM leukemia, 9.7% (active); with MOLT-4 leukemia, 30%; in the assay with SR leukemia, 2.04% (active); in the assay on RPMI-8226 leukemia, -5.6% (active). In addition, the growth is 23.6% with OVCAR-8 ovarian; 37.3% with OVCAR-5 ovarian; 36.3% in the assay on OVCAR-4 ovarian; 98.1% in the assay on SK-OV-3 ovarian; 36% in the assay with IGROV1 ovarian; 24.7% in the assay with OVCAR-3 ovarian. The growth was 11.2% with HS 578T breast and 32.6% in the assay on NCI/ADR-RES ovarian.

Consider `CC1(C)COB(OCC(C)(C)COB2OCC(C)(C)CO2)OC1`, for which the growth was 113% in the assay with SK-MEL-2 melanoma; 104% in the assay with EKVX NSCLC; 104% with SN12C renal; 87.7% in the assay with UO-31 renal; 102% in the assay with TK-10 renal; 108% in the assay on ACHN renal. In addition, the growth is 102% in the assay on CAKI-1 renal; 100% in the assay on A498 renal; 101% in the assay on CCRF-CEM leukemia; 108% with MOLT-4 leukemia; 102% in the assay with SR leukemia; 118% with RPMI-8226 leukemia. Further, the growth in the assay with OVCAR-8 ovarian is 100%; in the assay on OVCAR-5 ovarian it was 108%; with OVCAR-4 ovarian, 113%; in the assay with SK-OV-3 ovarian it was 109%; in the assay on IGROV1 ovarian, 105%; with OVCAR-3 ovarian it was 110%. In addition, the growth in the assay on HS 578T breast is 108%; with NCI/ADR-RES ovarian it was 109%.

As for `COc1cc2c(c(OC)c1OC)CCC(c1cccc(C(=O)Nc3cccc(Cl)c3)c1)O2` (stereo not given), the growth with SK-MEL-2 melanoma is 58.3%; with EKVX NSCLC it was 64.2%; in the assay on SN12C renal, 50%; in the assay with UO-31 renal, 40.8%; in the assay with TK-10 renal it was 70.4%; with ACHN renal, 65.4%. The growth with CAKI-1 renal is 84.8%; in the assay with A498 renal, 6.84% (active); in the assay with CCRF-CEM leukemia it was 37.8%; in the assay on MOLT-4 leukemia, 30.4%; in the assay on SR leukemia, 30.5%; in the assay with RPMI-8226 leukemia it was 39.1%. The growth with OVCAR-8 ovarian was 75.1%; in the assay with OVCAR-5 ovarian, 75.3%; with OVCAR-4 ovarian it was 70.3%; with SK-OV-3 ovarian, 64.9%; in the assay with IGROV1 ovarian, 63.8%; with OVCAR-3 ovarian, 85.3%. The growth in the assay with HS 578T breast is 80.2%; in the assay on NCI/ADR-RES ovarian, 83.8%.

Consider `CC1CN(S(=O)(=O)c2oc(-c3ccc(Cl)cc3)nc2C#N)CC(C)O1` (stereo not given), for which the growth was 75.5% in the assay with SK-MEL-2 melanoma; 101% with EKVX NSCLC; 85.5% with SN12C renal; 90.4% in the assay with UO-31 renal; -54% (active) in the assay with TK-10 renal; 28.1% in the assay with ACHN renal. Further, the growth in the assay with CAKI-1 renal was 91.2%; with A498 renal it was 78.7%; in the assay on CCRF-CEM leukemia it was -2.97% (active); in the assay on MOLT-4 leukemia, -10.6% (active); with SR leukemia, -12.9% (active); with RPMI-8226 leukemia, 24.2%. For the same compound, the growth in the assay with OVCAR-8 ovarian was 54.6%; in the assay on OVCAR-5 ovarian, 100%; in the assay with OVCAR-4 ovarian it was 92.4%; in the assay on SK-OV-3 ovarian, 99.9%; in the assay on IGROV1 ovarian, 80.5%; in the assay on OVCAR-3 ovarian, 34.4%. For the same compound, the growth with HS 578T breast was 98.7%; in the assay with NCI/ADR-RES ovarian it was 101%.

In the case of `C#CCOc1ccc2ncnc(Nc3ccc(NC(=O)C=C)cc3)c2c1`, the growth was -0.222% (active) in the assay on SK-MEL-2 melanoma; 2.42% (active) in the assay on EKVX NSCLC; 1.14% (active) with SN12C renal; -26.4% (active) with UO-31 renal; -62.7% (active) with TK-10 renal; -96.6% (active) with ACHN renal. Besides, the growth in the assay with CAKI-1 renal was 24.3%; in the assay on A498 renal it was 74.1%; in the assay with CCRF-CEM leukemia, -39.5% (active); in the assay on MOLT-4 leukemia, -34.7% (active); with SR leukemia, -23% (active); with RPMI-8226 leukemia it was -29.4% (active). Further, the growth was 0.598% (active) in the assay on OVCAR-8 ovarian; 12.2% in the assay with OVCAR-5 ovarian; 35% with OVCAR-4 ovarian; 90.6% in the assay with SK-OV-3 ovarian; -59% (active) with IGROV1 ovarian; -22.3% (active) with OVCAR-3 ovarian. The growth is 14.9% in the assay with HS 578T breast and 67% in the assay on NCI/ADR-RES ovarian.

Turning to `COc1ccc(-c2ccc(=O)oc2-c2cc(OC)c(OC)c(OC)c2)cc1O`, the growth is 39.6% with SK-MEL-2 melanoma; 30.9% with EKVX NSCLC; 25.7% in the assay on SN12C renal; 32.4% in the assay with UO-31 renal; 68% with TK-10 renal; 38.9% in the assay on ACHN renal. Further, the growth in the assay on CAKI-1 renal was -15.8% (active); with A498 renal, -39.7% (active); in the assay on CCRF-CEM leukemia, 7.05% (active); in the assay with MOLT-4 leukemia, 2.3% (active); in the assay with SR leukemia, 0.907% (active); in the assay with RPMI-8226 leukemia it was 9.69% (active). The growth is 14.2% in the assay on OVCAR-8 ovarian; 22.8% in the assay with OVCAR-5 ovarian; 39.8% in the assay on OVCAR-4 ovarian; 25.9% with SK-OV-3 ovarian; 3.86% (active) in the assay on IGROV1 ovarian; -72.7% (active) in the assay with OVCAR-3 ovarian. Besides, the growth is -2.33% (active) in the assay with HS 578T breast and 12.9% in the assay on NCI/ADR-RES ovarian.

Regarding `COc1ccc(C2=C(Br)C(=O)c3nc(C)ccc3C2=O)cc1`, the growth in the assay on SK-MEL-2 melanoma was 102%; in the assay with EKVX NSCLC, 94.4%; with SN12C renal it was 92.8%; in the assay on UO-31 renal, 69.9%; in the assay on TK-10 renal it was 71.7%; in the assay with ACHN renal, 17%. For the same compound, the growth with CAKI-1 renal is 81.2%; in the assay on A498 renal, 88.7%; in the assay on CCRF-CEM leukemia, 30.1%; in the assay on MOLT-4 leukemia it was 41.4%; in the assay on SR leukemia it was 17.3%; in the assay with RPMI-8226 leukemia it was 72.5%. In addition, the growth in the assay with OVCAR-8 ovarian is 88.8%; in the assay on OVCAR-5 ovarian it was 109%; in the assay on OVCAR-4 ovarian it was 87.9%; in the assay with SK-OV-3 ovarian, 85.1%; in the assay on IGROV1 ovarian, 87.5%; with OVCAR-3 ovarian it was 40%. Besides, the growth was 90.8% in the assay with HS 578T breast and 97.4% with NCI/ADR-RES ovarian.

As to `O=C(CN1C(=O)S/C(=C\c2ccccc2)C1=O)Nc1ncc(Cc2ccccc2Cl)s1`, the growth in the assay on SK-MEL-2 melanoma was 102%; with EKVX NSCLC, 108%; in the assay on SN12C renal it was 102%; with UO-31 renal it was 75.1%; in the assay with TK-10 renal, 103%; in the assay on ACHN renal, 92%. For the same compound, the growth is 78.2% in the assay on CAKI-1 renal; 112% in the assay with A498 renal; 97.7% in the assay on CCRF-CEM leukemia; 85.9% in the assay on MOLT-4 leukemia; 113% with SR leukemia; 103% in the assay on RPMI-8226 leukemia. For the same compound, the growth was 93.3% in the assay on OVCAR-8 ovarian; 103% in the assay on OVCAR-5 ovarian; 89.6% in the assay on OVCAR-4 ovarian; 102% in the assay with SK-OV-3 ovarian; 94.6% with IGROV1 ovarian; 109% with OVCAR-3 ovarian. Besides, the growth was 102% in the assay on HS 578T breast and 96.2% with NCI/ADR-RES ovarian.
